The record followed here is PubChem BioAssay (NCATS).

Inconclusive results are not listed. Entries that show only a call come without a potency. Calls of active or inactive are those of the source. The call rests on the fitted dose curve; in most records, active means well fitted cell-killing curve with a large enough effect; inconclusive means small, poorly fitted or top-dose-only effect; inactive means flat fitted curve, though single readings scatter.
Potency means the concentration at half of the fitted maximal effect.

The assay in a line: qHTS of pediatric cancer cell lines to identify multiple opportunities for drug repurposing: Primary screen for control Hh wild type fibroblast cells (AID 1347106). Further: nearly all actives have a fitted effect of over 55% in size.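 On activity change, negative = cytotoxic: a drop in luminescence marks cytotoxicity and a rise apparent proliferation.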 The settings on record: Hh wild-type fibroblast viability, CellTiter-Glo luminescence, 48 h; series mostly up to 46 µM. From the text:
Drug repurposing or repositioning has been offered as a strategy for drug development in oncology programs. This approach has special potential for childhood cancers and other rare or orphan diseases, where the expected return on new drug development has been a disincentive to pharmaceuticals.
In this project we exploit the poly-pharmacology of drugs to discover new indications via phenotypic screening of a panel of 19 well-characterized cell lines derived from solid tumors seen in children and adolescents. The goal is to identify approved drugs with previously unrecognized anticancer properties that has the potential to reveal new mechanisms and biological processes involved in carcinogenesis or drug resistance. We employed a titration-based paradigm (quantitative high-throughput screening or qHTS), where all compounds were tested at multiple concentrations for their effect on cell viability. Concentration-response curves (CRCs) were derived directly from the primary screen, and both potency and efficacy values were used to identify compounds with robust bioactivity profiles. We screened the NIH Chemical Genomics Center (NCGC) Pharmaceutical Collection (NPC) and Mechanism Interrogation Plate (MIPE) small molecule collections of approved and investigational compounds against these cell lines; and measured metabolically active cells after 48 hours of compound treatment as a proxy for cell viability.
Assay Submitter: Nathalia J. Martinez, National Center for Advancing Translational Sciences, National Institutes of Health, Rockville, MD, USA; email: natalia.martinez@nih.gov
[1] Shen, M et al. Quantitative high-throughput phenotypic screening of pediatric cancer cell lines identifies multiple opportunities for drug repurposing. Oncotarget 2017 Dec 19;9(4):4758-4772. PMID 29435139.
The cells were obtained from University of North Carolina (UNC), Pediatric Preclinical Testing Program (PPT), and Coriell Institute (CI).
qHTS cell viability assay:
Cells were assayed in growth media at a density of 500-1,000 cells/well. Five microliters of cells were dispensed into 1,536-well, white, solid-bottom, TC-treated plates (Greiner Bio One) using a multidrop dispenser and incubated at 37 degrees C, 5% CO2, under a humidified atmosphere for 5 hours. Twenty-three nanoliters of compounds and controls (neutral control DMSO or positive control bortezomib at final concentration of 2.3 µM) were subsequently transferred by Kalypsys pintool. For primary screens, the MIPE collection was tested at 11-point dilutions (final concentrations range from 0.78 nM to 46 µM) and the NPC collection at 8-point dilutions (final concentrations range from 0.59 nM to 46 µM). Compounds tested in follow-up screens were assayed at 11-point dilutions. Cells were incubated for 48 hours, followed by addition of 3 µL of CellTiter-Glo (Promega). After a 15 min incubation at room temperature, samples were analyzed for luminescence intensity using a ViewLux High-throughput CCD imager equipped with clear filters.
A general note: In qHTS, concentration-response curves come from the screen itself.
Turning to `COc1cc2nccc(Oc3ccc(NC(=O)Nc4ccc(F)cc4F)c(F)c3)c2cc1OC`, the Potency result is “inactive”.

For `CCC[C@@H](NC(=O)[C@@H]1[C@H]2CCC[C@@H]2CN1C(=O)[C@@H](NC(=O)[C@@H](NC(=O)c1cnccn1)C1CCCCC1)C(C)(C)C)C(=O)C(=O)NC1CC1`, the Potency result is “inactive”.

Consider `N#Cc1c(N(CC(=O)O)CC(=O)O)sc(C(=O)O)c1CC(=O)O`, for which the Potency entry was “inactive”.

On to `Cc1cc(C(C)Nc2ccccc2)c2nc(N3CCOCC3)cc(=O)n2c1` (stereo not given), for which the Potency entry is “inactive”.

`COc1ccc(-c2ccc3ncc4c(c3c2)n(-c2ccc(N3CCNCC3)c(C(F)(F)F)c2)c(=O)n4C)cn1`: the Potency was 2.09 µM (active).

In the case of `O=C(O)CCC=CCC[C@@H]1[C@H](N2CCCCC2)[C@@H](O)C[C@@H]1OCc1ccc(-c2ccccc2)cc1`, the Potency entry is “inactive”.

As to `C[C@H]1COC2=C1C(=O)C(=O)c1c2ccc2c1CCCC2(C)C`, the Potency entry is “inactive”.

`CO[C@H]1O[C@@H]2O[C@@]3(C)CC[C@@H]4[C@@H](C)CC[C@@H]([C@H]1C)[C@@]24OO3`: the Potency entry was “inactive”.

Regarding `C[C@@H](O[C@H]1OCCN(Cc2n[nH]c(=O)[nH]2)[C@@H]1c1ccc(F)cc1)c1cc(C(F)(F)F)cc(C(F)(F)F)c1`, the Potency entry was “inactive”.

Turning to `COC1CCC(C(=O)c2ccc3nc4c(cc3c2)CCCO4)CC1` (stereo not given), the Potency result was “inactive”.

Consider `NC(=O)c1noc([C@H](CCCC2CCCCC2)CC(=O)NO)n1`, for which the Potency result is “inactive”.

In the case of `Cc1ccc(C(=O)N(CCCN)[C@@H](c2oc3cc(Cl)ccc3c(=O)c2Cc2ccccc2)C(C)C)cc1`, the Potency entry was “inactive”.

For `CN1CCN(c2cccc(Nc3nc4c(-c5ccc(S(C)(=O)=O)cc5)cccn4n3)c2)CC1`, the Potency entry is “inactive”.

`O=C(c1ccc(F)c(F)c1Nc1ccc(I)cc1F)N1CC(O)([C@H]2CCCCN2)C1`: the Potency is 16.6 µM (active).

`CNC1CCC(N(Cc2cccc(-c3ccncc3)c2)C(=O)c2sc3ccccc3c2Cl)CC1` (stereo not given): the Potency entry is “inactive”.

On to `CN(C)c1ccccc1CN1CCCN(Cc2ccccc2N(C)C)C1c1ccncc1`, for which the Potency result is “inactive”.

For `CN[C@@H]1CN(c2ccc3c(=O)c(C(=O)O)cn(-c4nccs4)c3n2)C[C@@H]1OC`, the Potency result is “inactive”.

As to `CCN(CCO)CCCOc1ccc2c(Nc3cc(CC(=O)Nc4cccc(F)c4)[nH]n3)ncnc2c1`, the Potency result was “inactive”.

For `CCOC(=O)[C@H]1O[C@H]1C(=O)N[C@@H](CC(C)C)C(=O)NCCC(C)C`, the Potency entry was “inactive”.

For `O=C(O)C1=NC(C(=O)O)CC(C=CN2c3cc(O)c(OC4OC(CO)C(O)C(O)C4O)cc3CC2C(=O)O)=C1` (stereo not given), the Potency entry was “inactive”.

For `COc1ccc2nc3cc(Cl)ccc3c(Nc3cc(CN4CCCC4)c(O)c(CN4CCCC4)c3)c2n1`, the Potency result is “inactive”.

With `Cc1cccc(Nc2nc(N[C@@H]3CCCC[C@H]3N)ncc2C(N)=O)c1`, the Potency result is “inactive”.

As for `CC(C)CNc1ccnc(NCc2csc(-c3ccccc3)n2)n1`, the Potency result was “inactive”.

Take `NC(=O)c1nnn(Cc2cc(Cl)c(C(=O)c3ccc(Cl)cc3)c(Cl)c2)c1N`: the Potency result was “inactive”.

For the molecule `CN(C)CC[C@H](CSc1ccccc1)Nc1ccc(S(=O)(=O)NC(=O)c2ccc(N3CCN(Cc4ccccc4-c4ccc(Cl)cc4)CC3)cc2)cc1[N+](=O)[O-]`, the Potency entry is “inactive”.

Consider `CS(=O)(=O)c1ccc(C2=C(c3ccccc3)C(=O)OC2)cc1`, for which the Potency entry was “inactive”.

With `CN1[C@H]2CC[C@H]1CC(OC(=O)c1c[nH]c3ccccc13)C2` (stereo not given in full), the Potency result is “inactive”.

For the molecule `O=C1NC(=O)C(=Cc2ccc(-c3ccc(F)cc3O)o2)S1`, the Potency entry is “inactive”.

Turning to `COc1ccc(Cn2ccc3ccc(C(=O)NO)cc32)cc1`, the Potency entry was “inactive”.

Consider `N#CC(c1ccnc(NCCc2cccnc2)n1)c1nc2ccccc2s1` (stereo not given), for which the Potency result is “inactive”.

Take `CC1(C)OC2CC3C4CC(F)C5=CC(=O)C=CC5(C)C4C(O)CC3(C)[C@]2(C(=O)CO)O1` (stereo not given in full): the Potency result is “inactive”.

For `COc1cc2c(cc1Cc1cccc(Cl)c1F)c(=O)c(C(=O)O)cn2[C@H](CO)C(C)C`, the Potency entry was “inactive”.

As for `CCOc1ccccc1N=Nc1c(C)[nH]n(-c2nc(-c3ccccc3)cs2)c1=O`, the Potency result is “inactive”.

Take `COc1ccc(CCN(C)CCCOc2ccc(S(=O)(=O)c3[nH]c4ccccc4c3C(C)C)cc2)cc1OC`: the Potency entry is “inactive”.

Consider `C=C[C@@H]1CN2CCC1C[C@@H]2C(O)c1ccnc2ccc(OC)cc12` (stereo not given in full), for which the Potency result was “inactive”.

With `CCOC(=O)[C@H](CCc1ccccc1)N[C@@H](C)C(=O)N1CCCC1C(=O)O` (stereo not given in full), the Potency entry was “inactive”.

With `OC(c1cc(C(F)(F)F)nc2c(C(F)(F)F)cccc12)C1CCCCN1` (stereo not given), the Potency entry is “inactive”.

For the molecule `O=C(Nc1ncc(SCCN2CCCC2)s1)[C@]1(c2ccc(S(=O)(=O)C3CC3)cc2)C[C@@H]1C1CCCCC1`, the Potency result is “inactive”.

Take `C[C@@H](N)c1ccc(C(=O)Nc2ccnc3[nH]ccc23)cc1`: the Potency entry was “inactive”.

As for `CN[C@H]1[C@@H](O[C@@H]2[C@H](O[C@@H]3[C@@H](O)[C@@H](O)[C@@H](N=C(N)N)[C@@H](O)[C@@H]3N=C(N)N)O[C@H](C)[C@@]2(O)C=O)O[C@@H](CO)[C@@H](O)[C@H]1O`, the activity change, negative = cytotoxic is 10.5% [at 9.22 µM] (inactive).
